# MBD2 DNA inh: MBD2-methylated oligo binding inhibition; inhibition, % at 4.4 µM; TR-FRET, MBD2 binding to methylated oligonucleotide; Q9UBB5; actives 0.31% (n = 370,000); in the data active means inhibition above about 13%
# UHRF1 MBD2 ctr: blocks human UHRF1 binding to methylated DNA. actives 0.75% (n = 370,000). Q96T88. UHRF1 binding to methylated oligo, TR-FRET. AID 687016. inhibition, % at 4.4 µM; in the data active means inhibition above about 21%;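 further: UHRF1 SRA domain binding a hemimethylated CpG hairpin DNA probe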
# PRMT1 inh: PRMT1 (human) inhibition, primary screen | Q99873 | recombinant PRMT1, activity-based probe fluorescence polarization | inhibition, % at 2.79 µM | actives 1.3% (n = 370,000) | AID 652257;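 active means inhibition above about 21% made by adding two undisclosed values, limit read from the data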
# Target sequence (Q99873 whole entry, looked up): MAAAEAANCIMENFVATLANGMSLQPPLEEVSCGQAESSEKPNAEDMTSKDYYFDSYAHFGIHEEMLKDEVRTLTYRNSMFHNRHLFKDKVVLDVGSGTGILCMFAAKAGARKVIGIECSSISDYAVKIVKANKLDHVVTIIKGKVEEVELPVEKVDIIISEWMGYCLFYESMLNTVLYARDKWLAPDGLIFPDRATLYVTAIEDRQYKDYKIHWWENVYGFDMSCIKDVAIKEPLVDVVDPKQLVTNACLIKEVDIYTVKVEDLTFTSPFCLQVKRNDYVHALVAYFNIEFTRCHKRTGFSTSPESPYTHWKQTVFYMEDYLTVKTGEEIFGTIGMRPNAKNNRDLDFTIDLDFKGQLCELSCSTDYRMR
# LEDGF integ inh: blocks HIV-1 LEDGF/p75-dependent DNA integration | actives 0.64% (n = 370,000) | TR-FRET IN-LEDGF/p75 DNA integration, Eu/Cy5 | AID 743269 | inhibition, % at 3.7 µM;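 active means inhibition above the screen-wide mean plus 3 SD, cut at about 13% in these data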;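 further: signal is the Cy5 over europium emission ratio at 671 and 618 nm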
# PRMT1 confirm: confirmation of human PRMT1 inhibitors. shares compounds with PRMT1 inh. actives 42% (n = 3,300). inhibition, % at 2.79 µM. recombinant His-PRMT1, activity-based probe fluorescence polarization. AID 687036;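 active means mean inhibition across replicates above the hit cutoff derived for the earlier primary screen, cut at about 22% in these data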
# A number is an active result; n = inactive; x = not tested or not shown. The list is not random: actives were taken first. Their share in the collection is about 2.5%.
SMILES,MBD2 DNA inh,UHRF1 MBD2 ctr,PRMT1 inh,LEDGF integ inh,PRMT1 confirm
CCCOC(=O)c1c(NC(=O)C2C3C=CC(C3)C2C(=O)O)sc2c1CCC(C)C2 (stereo not given),n,n,52,n,n
Cc1cccc(NC(=O)c2sc3nc4c(c(-c5cccs5)c3c2N)CN(C)CC4)c1,n,n,n,n,x
Cc1ccc(-c2cc(-c3ccc4c(c3)OCO4)c(C#N)c(N)n2)o1,n,n,44,n,31
CCCOc1ccc(N2C(=O)CC(N3CCC(c4nncn4CC)CC3)C2=O)cc1 (stereo not given),n,n,38.8,n,n
Cc1ccc(-c2cc(C(=O)Nc3cccnc3)c3ccccc3n2)o1,n,n,46,n,n
Cc1cccc(N2C(=O)CC(Sc3ncn[nH]3)C2=O)c1 (stereo not given),n,n,58,n,55
O=c1c2ccccc2ncn1CCOc1ccccc1[N+](=O)[O-],n,n,n,n,x
COC(=O)c1ccc2nc(-c3ccc(C)cc3)c(Cc3ccsc3)n2c1,n,n,n,n,x
CC1(C)CC(=O)C2=C(C1)OC(N)=C(C#N)C21CCN(Cc2ccccc2)CC1,n,n,n,n,x
CN(C)c1ccc(C=c2c3ccccc3n3c2cc(-c2ccc(Cl)cc2)[n+]3C)cc1,n,n,n,n,x
FC(F)(F)c1cc(Cl)c2nc(-c3ccco3)c(Cc3ccccc3C(F)(F)F)n2c1,n,21.1,47.1,n,n
NCCc1nnc(SCC(=O)Nc2cccc(Cl)c2)o1,n,n,25.2,n,n
CN(c1ncc(C(F)(F)F)cc1Cl)N1C(=O)C2ONC3(C(=O)CC(C)(C)CC3=O)C2C1=O (stereo not given),n,n,72,n,n
O=C(O)c1ccccc1SC1CC(=O)N(c2ccc3c(c2)OCO3)C1=O (stereo not given),n,n,56,n,30
CCOC(=O)C1CCN(C2CC(=O)N(c3ccc(OCC)cc3)C2=O)CC1 (stereo not given),n,n,45.4,n,n
Cc1cc(C)c(NC(=S)NCC2CCN(C(C)c3ccccc3)C2)c(C)c1 (stereo not given),n,n,42,n,72
CCN=C1SC(CC(=O)NCCc2ccc(OC)c(OC)c2)C(=O)N1CC (stereo not given),n,n,32,n,n
c1cn2cc(-c3ccc4c(c3)OCO4)nc2s1,n,n,34.6,n,46.4
Cc1cc(C)nc(SCNC(=O)c2ccccc2)n1,n,n,33.8,n,n
COc1cc2c(cc1NC(=O)COc1ccccc1OC)oc1ccccc12,n,n,n,n,x
CCCN(CC(=O)Nc1ccccc1OC)C(=O)CCC(=O)c1ccc(Cl)s1,n,n,n,n,x
COc1cccc(NC(=O)CSC(N)=O)c1,n,n,63,n,87
CCCCC(=O)Nc1c(O)c2ccccc2[nH]c1=O,n,n,30.5,n,n
Cc1cccc(Cn2c(C(=O)OC(C)C)cc3c2ccn3C)c1,n,n,36.0,n,n
CSc1nnc(N2C(=O)C(O)=C(C(=O)c3ccco3)C2c2cccc(Cl)c2)s1 (stereo not given),n,n,29.6,n,n
SMILES,MBD2 DNA inh,UHRF1 MBD2 ctr,PRMT1 inh,LEDGF integ inh,PRMT1 confirm
COc1ccccc1N1C(=O)c2cccnc2C1=O,n,n,n,n,x
Cc1ccc(N(Cc2cc3ccc(C)cc3[nH]c2=O)S(C)(=O)=O)c(C)c1,n,n,n,n,x
Fc1ccccc1/C=C1\CCCC2=C1NC(=S)NC2c1ccccc1F (stereo not given),n,n,38,n,n
CN1CCN(CCCNc2nc3ccccc3c3nc(-c4ccccc4)nn23)CC1,n,n,n,n,x
O=C(CSc1nnc(CNC(=O)c2ccco2)o1)Nc1nc2ccccc2s1,n,n,56.4,n,n
COC(=O)[C@]12C[C@H](CC(=O)NCc3cccs3)C(=O)N(Cc3ccc4c(c3)OCO4)C1=C[C@H](C(C)C)O[C@@H]2C1CC1,n,n,n,n,x
COc1ccc(Oc2c(Cl)cnn(-c3ccc(C(C)C)c(C)c3)c2=O)cc1,n,n,n,n,x
CC(C)[C@@H]1CC2=C(C(=O)OC(C)(C)O2)[C@H](CCc2ccccc2)O1,n,n,n,n,x
Cc1cc(C)c(C(=O)c2ccccc2)c(C)c1,n,n,n,n,x
COc1ccc(OC)c(/C=N/NC(=O)c2cc(-c3ccc(C)o3)nc3ccccc23)c1,n,n,30,n,n
O=C(NCCCN1CCCC1=O)c1ccc([N+](=O)[O-])s1,n,n,n,n,x
Cc1c(-n2c(O)c(C3=c4ccccc4=NC3=O)sc2=O)c(=O)n(-c2ccccc2)n1C,n,n,n,n,x
Cc1ccc(NC(=O)CSc2cccc[n+]2[O-])c([N+](=O)[O-])c1,n,n,n,n,x
O=C1c2cccnc2-c2ncccc21,n,n,n,n,x
COC(=O)[C@]12CCCCC=C1N(Cc1ccco1)C(=O)[C@H](CC(=O)N1CCN(C(=O)C3CC3)CC1)C2,n,n,n,n,x
CC1CC(C)CN(C(=O)c2nn(C)c3c2CSc2ccccc2-3)C1 (stereo not given),n,n,n,n,x
CC(=O)Nc1ccc(S(=O)(=O)NNc2ccc([N+](=O)[O-])cc2)cc1,n,n,31.9,n,n

# From PubChem
